Results on 30 molecules are retold here after PubChem BioAssay AID1645875 (National Center for Advancing Translational Sciences (NCATS), 2021).

Results filed as inconclusive are left out. A number with no mark means an inactive call. Calls of active or inactive are those of the source. Calls follow the shape of the dose curve; as a rule, active = well fitted inhibition curve with a large enough effect; inconclusive = small, poorly fitted or top-dose-only effect; inactive = no such curve, though single readings can be large or run the other way.

The test deals with N-terminal Xaa-Pro-Lys N-methyltransferase 1 (Homo sapiens) (UniProt Q9BV86). In words: Orthogonal qHTS for Inhibitors of N-terminal methyltransferase 1 (NTMT1): ThioGlo Assay. Particulars: NTMT1 SAHH-coupled ThioGlo fluorescence, 30 min; series mostly up to 84.5 µM; activity, negative = inhibition: at the top concentration. In a few lines: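 125 nM NTMT1 pre-incubated 1 min at room temperature with titrated compounds, then 100 uM SAM, 10 uM SAHH and 15 uM ThioGlo3 (final) added. Fluorescence (ex 340/em 450 nm) read before and after 30 min in the dark, normalized to the initial background.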
N-terminal Xaa-Pro-Lys N-methyltransferase 1 (Homo sapiens), sequence (Q9BV86 whole entry, looked up): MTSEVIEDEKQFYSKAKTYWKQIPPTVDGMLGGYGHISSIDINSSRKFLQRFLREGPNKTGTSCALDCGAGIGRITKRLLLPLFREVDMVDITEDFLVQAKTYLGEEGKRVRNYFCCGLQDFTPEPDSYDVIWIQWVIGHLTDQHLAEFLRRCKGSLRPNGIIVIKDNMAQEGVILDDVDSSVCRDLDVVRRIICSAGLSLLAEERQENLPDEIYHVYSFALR
In general terms: Quantitative high-throughput screening tests each substance at several concentrations.
On to `FC(F)(F)c1cccc(N2CCN(C(=S)Nc3ccccn3)CC2)c1`, for which the Potency is 1.54 µM (active).

For `Cc1cnc(Nc2ccc(F)cc2Cl)nc1-c1c[nH]c(C(=O)NC(CO)c2cccc(Cl)c2)c1` (stereo not given), the Potency is 6.22 µM (active).

Take `Clc1ccc(Nc2nnc(Cc3ccncc3)c3ccccc23)cc1`: the Potency is 62.2 µM (active).

On to `Cc1cc(C)nc(NC(=S)N2CCN(c3cccc(S(C)(=O)=O)c3)CC2)c1`, for which the Potency was 12.3 µM (active).

Take `Nc1ccc(C(=O)Nc2cccc(-c3nc(N4CCOCC4)c4oc5ncccc5c4n3)c2)cn1`: the Potency is 22.1 µM (active).

Turning to `COc1cc2c(NC3CCN(C(C)C)CC3)nc(N3CCCCCC3)nc2cc1OCCCN1CCCC1`, the Potency is 38.8 µM (active).

With `COc1ccc2cc3c(NC(=O)c4ccco4)nn(C)c3nc2c1`, the Potency was 49.4 µM (active).

Turning to `COc1ccc(C2=Nn3c(nnc3-c3ccccc3C)SC2)cc1OC`, the Potency was 34.5 µM (active).

`COc1cc(N2CCC(N3CCN(C)CC3)CC2)ccc1Nc1ncc(Cl)c(-c2c[nH]c3ccccc23)n1`: the Potency was 17.5 µM (active).

With `COc1cc2nc(N3CCOCC3)nc(NC(C)C)c2cc1OC`, the “activity, negative = inhibition” value was 82.2%.

For `O=C([C@@H]1CCCN(c2ccc3[nH]c(C4(n5cc(Cl)cn5)CC4)nc3n2)C1)N1CCCC1`, the Potency was 22.1 µM (active).

On to `O=C(Nc1ccc(S(=O)(=O)C(F)(F)F)cc1)C1=CCN(c2ncccc2C(F)(F)F)CC1`, for which the “activity, negative = inhibition” value was 49.9% [at 114 µM].

On to `Cc1cc(O)c2c(c1)C(=O)c1cc(O)cc(O)c1C2=O`, for which the Potency is 27.4 µM (active).

In the case of `COc1cc2c(NC3CCN(CC4CCCCC4)CC3)nc(N3CCCCC3)nc2cc1OCCOCCN(C)C`, the Potency was 12.3 µM (active).

For `COc1cc2c(NC3CCN(C4CCCCC4)CC3)nc(N3CCCN(C)CC3)nc2cc1OCCCN1CCCCC1`, the Potency is 43.5 µM (active).

`C=Cc1c(C)c2cc3[nH]c(cc4nc(cc5nc(cc1[nH]2)C(C)=C5CCC(=O)O)C(CCC(=O)O)=C4C)c(C)c3C=C`: the Potency was 15.4 µM (active).

Regarding `COc1cc(N2CCC(O)CC2)ccc1Nc1nc(Nc2ccccc2S(=O)(=O)C(C)C)c2[nH]cnc2n1`, the Potency is 19.7 µM (active).

Regarding `N#Cc1ccc(Nc2nc(-c3ccc(O)cc3O)cs2)cc1C(F)(F)F`, the Potency is 49.4 µM (active).

In the case of `COc1cc2c(NC3CCN(C4CCCCC4)CC3)nc(N3CCCCC3)nc2cc1OCCOCCN(C)C`, the Potency was 43.5 µM (active).

With `Nc1ncnc2c1nc(N)n2[C@@H]1O[C@H](CO)[C@@H](O)[C@H]1O`, the Potency was 27.8 µM (active).

On to `CNCCCOc1cc2nc(N3CCCN(C)CC3)nc(NC3CCN(C)CC3)c2cc1OC`, for which the Potency is 43.5 µM (active).

Consider `Cc1cc(N2CCOCC2)cc2[nH]c(-c3c(NC[C@@H](O)c4cccc(Cl)c4)cc[nH]c3=O)nc12`, for which the Potency was 13.9 µM (active).

Take `Cc1cccc(C)c1OCC(N)C(C)C` (stereo not given): the Potency is 1.54 µM (active).

For the molecule `Oc1cc2c(c(Cl)c1O)CCNCC2c1ccccc1` (stereo not given), the Potency was 30.8 µM (active).

Turning to `COc1cc2c(NC3CCN(CC4CCCCC4)CC3)nc(N3CCCN(C(C)C)CC3)nc2cc1OCCCN1CCCCC1`, the Potency is 12.3 µM (active).

`CC(C)c1cc2c(c(O)c1O)[C@@]13CCCC(C)(C)C1[C@@H](O)[C@@H]2OC3=O` (stereo not given in full): the Potency was 12.2 µM (active).

Consider `COc1cc2c(NC3CCN(C)CC3)nc(N3CCCN(C)CC3)nc2cc1OCCCCCN`, for which the Potency is 30.8 µM (active).

On to `COc1cc2c(NC3CCN(C(C)C)CC3)nc(N3CCCN(CC4CCCCC4)CC3)nc2cc1OCCCN1CCCCC1`, for which the “activity, negative = inhibition” value is 198%.

Consider `COc1c/c(=C2\C=c3ccccc3=N2)[nH]/c1=C/c1[nH]c(C)cc1C`, for which the Potency was 24.8 µM (active).

`O=C1NC(=O)/C(=C/c2ccc(-c3ccc(F)cc3O)o2)S1`: the Potency is 30.8 µM (active).
